# According to PubChem BioAssay AID1852 (Sanford-Burnham Center for Chemical Genomics, 2009):
# About 1,100 (44%) of roughly 2,500 compounds were called active. The set was probably picked from earlier hits. This is one part of the list. A number with no mark means an inactive call.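 How the source made its calls: active means inhibition above 50% at 4 µM in the single-point screen; inactive means inhibition of 50% or less.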
# Test: blockers of TNF-a NF-kB luciferase induction – cell-based, HEK293T NF-kB-Luc, luminescence, selectivity assay for NOD1/NOD2 signaling inhibitor project, primary screen (AID 1852)
# Details: TNF-a induced, 14 h, at 4 µM, stronger effect = higher value
row,Structure (SMILES),inhibition
1,COc1ccc(CCNc2ncnc3sc(C)cc23)cc1OC,58.6% (active)
2,CCC(C)Cn1c(O)cc2nn(-c3nc4ccccc4s3)c(=O)c-2c1C (configuration not stated),77.4% (active)
3,CCOc1ccc(-c2nnc(NC(=O)c3ccc(OCC(C)C)c(OC)c3)o2)cc1,105% (active)
4,N#CCc1ccc(NC(=O)c2ccc(CN3CCc4ccccc4C3)cc2)cc1,58.1% (active)
5,COc1ccc(Nc2nc(C(=O)N3CCc4ccccc4C3)cs2)cc1,20.3%
6,Cc1ccc(C(=O)Nc2sc(C)c(-c3ccccc3)c2C(N)=O)cc1[N+](=O)[O-],-277%
7,N#CCCS(=O)(=O)c1nnnn1-c1ccccc1,75.5% (active)
8,COc1cc(/C=C/c2ccc3cccc(O)c3n2)cc(Br)c1OC,28.6%
9,Cc1ccc(O)c(C(=O)c2cc(C#N)c3nc4ccccc4n3c2)c1,33%
10,O=C1/C(=C/c2cccnc2)CCC/C1=C\c1cccnc1,104% (active)
11,COc1ccc(Cc2nc(-c3ccc(-n4cccc4)cc3)no2)cc1OC,48.8%
12,COc1ccccc1N1CCN(c2nc(C)nc3c2oc2ccccc23)CC1,68.6% (active)
13,CC(=O)NC(c1cccc([N+](=O)[O-])c1)c1ccc2cccnc2c1O (configuration not stated),70.9% (active)
14,CC1CCN(c2ccc(-c3cccc(NC(=O)C(F)(F)F)c3)nn2)CC1,-170%
15,COc1ccc(-c2cn[nH]c2-c2ccc(OC)cc2O)cc1,69.2% (active)
16,N=C1S/C(=C\c2ccc(-c3cccc(Cl)c3)o2)C(=O)N1c1nccs1,108% (active)
17,CCC(C)[C@@H](NC(=O)OC(C)(C)C)c1nnc(S(=O)(=O)Cc2cccc(C)c2)o1 (some centres not stated),45.7%
18,O=C(COc1ccc2ccccc2c1)Nc1ccc(Br)cc1C(=O)O,-2.8%
19,Cn1c2ccccc2c(=O)c2c(=O)n(C3CCCCC3)c(-c3ccco3)nc21,78.9% (active)
20,COc1cc(NC(=O)c2cccs2)c(C(=O)OCC(=O)c2cc(C)n(-c3ccccc3)c2C)cc1OC,41.1%
21,O=C(NC1CCCCC1)c1sc(=S)n2c1[nH]c(=O)c1ccccc12,85.3% (active)
22,Cn1nccc1C(=O)NC1CCCc2c1cnn2-c1ccccc1F (configuration not stated),51.8% (active)
23,Cc1nnc(SCC(=O)N2CCC(c3noc4ccc(F)cc34)CC2)s1,84.5% (active)

row,Structure (SMILES),inhibition
1,CCCCNC(=S)Nc1ccc(C(F)(F)F)cc1,-47.5%
2,COc1ccc(-c2csc(NC(=O)c3ccccc3NS(=O)(=O)c3ccc(C)cc3)n2)cc1,80.3% (active)
3,CSCc1nnc(NC(=O)c2ccc(S(=O)(=O)N(CC(C)C)CC(C)C)cc2)o1,80.1% (active)
4,CCOC(=O)c1cc(C(=O)Nc2ccc(S(=O)(=O)Nc3ccc(OC)cc3)cc2)nn1C,18.6%
5,CCOc1cc(C=C(C(=O)OC)C(=O)OC)ccc1OCc1ccc([N+](=O)[O-])cc1,7.6%
6,COc1cc(/C=C2/C(=O)NN(c3ccc(Cl)cc3)C2=O)cc(Br)c1O,-1.7%
7,Clc1ccc(Nc2ncnc3ccc(Br)cc23)cc1,49.1%
8,Cc1c(C(=O)OCC(=O)c2c(N)n(CC(C)C)c(=O)n(C)c2=O)oc2ccccc12,26.4%
9,COc1cccc(C(=O)Nc2nc(-c3ccccc3)c(-c3ccccc3)o2)c1,81.3% (active)
10,CCc1ccc(C(=O)OCC(=O)c2c(N)n(CC(C)C)c(=O)n(C)c2=O)cc1,23.2%
11,O=C(NCc1cc(Br)cc(Br)c1OC(=O)c1ccccc1[N+](=O)[O-])c1ccccc1,-35.5%
12,COc1ccc(/C=C2\SC(=S)N(CCCC(=O)NNC(=O)c3ccccc3O)C2=O)cc1,35.4%
13,O=C(CSc1nnc2c(n1)[nH]c1ccccc12)NC1CCCCC1,47%
14,CCN(c1ccc(C)cc1)S(=O)(=O)c1nnc(NC(=O)c2ccco2)s1,10.4%
15,c1ccc(-c2csc3ncnc(NCc4ccccn4)c23)cc1,13.4%
16,CC1CCc2nc(NC(=O)CSc3nc4ccccc4o3)sc2C1 (configuration not stated),12%
17,Cc1ccc(OCCCCn2cnc3ccccc32)cc1,26.7%
18,COc1cccc(Nc2nc(NCCO)c3ccccc3n2)c1,69.6% (active)
19,Cc1ccc(N=Nc2ccc(O)c3ncccc23)cc1,96.9% (active)
20,C[C@@H](C(=O)NCCc1ccccc1)N1C(=O)N2CCc3c([nH]c4ccccc34)[C@@]2(C)C1=O,38.1%
21,Cc1ccc(NC(=O)Nc2nnc(-c3ccncc3)s2)cc1C,43.3%
22,FC(F)(F)c1cnc(NNC(=S)Nc2ccccc2Cl)c(Cl)c1,-6.8%
23,O=C(c1cnc(N2CCN(c3ccccn3)CC2)c2ccccc12)N1CCN(c2cccc(Cl)c2)CC1,53.2% (active)

row,Structure (SMILES),inhibition
1,CCOc1ccc(NC(=O)Nc2ccc3c(c2)N(C)C(=O)CS3)cc1,14.3%
2,O=C1ON=C(c2ccc(Cl)cc2)/C1=C/c1ccc(O)cc1,29.2%
3,O=C(N/N=C/c1c(O)ccc2ccccc12)c1cccnc1,101% (active)
4,CC(=O)c1c(C)oc2ccc(N(C(C)=O)S(=O)(=O)c3ccc(F)cc3C)cc12,-8.7%
5,O=C(Cn1nc([N+](=O)[O-])nc1Br)NC(c1ccccc1)c1ccccc1,-0.7%
6,COc1ccc(-n2cnc3ccccc32)cc1,53.9% (active)
7,O=C(c1nnsc1S(=O)(=O)c1ccc(Cl)cc1)N1CCOCC1,52% (active)
8,Cn1cc([N+](=O)[O-])c(C(=O)Nc2cc(Oc3ccccc3)cc([N+](=O)[O-])c2)n1,73.2% (active)
9,Cc1ccc(C(=O)NC(=C(Cl)Cl)S(=O)(=O)c2ccccc2)cc1,97.7% (active)
10,CC(C)CC[n+]1ccccc1/C=C/c1ccc(N(C)C)cc1,74.3% (active)
11,COc1cc(/C=N/Nc2nc3c(c(=O)n(C)c(=O)n3C)n2Cc2ccccc2)ccc1OC(=O)c1ccco1,52.5% (active)
12,COc1ccc(C(C)=O)cc1Cn1c(=O)cc(C)[nH]c1=O,40.6%
13,Cc1cc(C(=O)Nc2c(C)nn(Cc3c(Cl)cccc3Cl)c2C)no1,-34.2%
14,NC(=O)c1sc2nc3c(c(-c4cccs4)c2c1N)CCCCC3,90% (active)
15,O=C(Nc1sc2c(c1C(=O)NCCCO)CCCC2)c1ccccc1,35.2%
16,COc1ccc(S(=O)(=O)Nc2ccc(OCC(=O)O)cc2)c2ccccc12,-2.2%
17,COc1ccc(NC(=O)Cn2nnc(-c3ccccc3NS(=O)(=O)c3ccc(OC)cc3)n2)cc1,70.7% (active)
18,COC(=O)Cc1[nH]n(-c2nc3ccccc3s2)c(=O)c1C(C)=Nc1ccc(C)cc1,55.7% (active)
19,CCN(CC)S(=O)(=O)c1ccc(C(=O)Nc2ccc(Cc3ccncc3)cc2)cc1,63% (active)
20,O=c1c(Cl)c(Cl)cnn1Cc1ccc(F)cc1,33.4%
21,CC(=O)NC(c1cccs1)c1cc([N+](=O)[O-])c2cccnc2c1O (configuration not stated),105% (active)
22,O=C(c1ccc(Cn2c(=S)[nH]c3cc4c(cc3c2=O)OCO4)cc1)N1CCN(c2ncccn2)CC1,59.2% (active)
23,Fc1ccc(NC(=S)N2CCCN(c3ccc(C(F)(F)F)cn3)CC2)c(F)c1,55.6% (active)

row,Structure (SMILES),inhibition
1,CC1=C(C(=O)OCc2ccc3c(c2)OCO3)C(c2ccccc2)NC(=O)N1 (configuration not stated),96.6% (active)
2,CCN(CC)c1ccc(C(=O)N2CCN(Cc3ccccc3)CC2)cc1,46.5%
3,CS(=O)(=O)Nc1ccccc1C(=O)Nc1cc(Cl)cc(Cl)c1,74.6% (active)
4,CCN1/C(=C/c2ccc3ccccc3[n+]2CC)C=Cc2ccccc21,67.3% (active)
5,CC(C)c1ccc(S(=O)(=O)/N=C2/C=C(Sc3ncn[nH]3)C(=O)c3ccccc32)cc1,84.1% (active)
6,COc1cccc(CN(C)C(=O)CNC(=O)c2ccc(-c3ccccc3)cc2)c1OC,57% (active)
7,O=C1/C(=C/c2ccncc2)CCC/C1=C\c1ccncc1,89.9% (active)
8,Cc1nc2c(-c3ccc(F)cc3)cnn2c(N)c1-c1ccccc1,-226%
9,Cc1ccc(C(=O)O/N=C(\N)c2ccccn2)c(C)c1,61.4% (active)
10,COc1ccc(CCNC(=O)C(C)n2nc(C)c3c(C)n(-c4ccc(C)cc4)nc3c2=O)c(OC)c1 (configuration not stated),56.1% (active)
11,CCCCCCCC[n+]1cccc2c3ccccc3ccc21,83.6% (active)
12,Cc1ccc(S(=O)(=O)c2ncccc2[N+](=O)[O-])cc1,52.6% (active)
13,CC1=CC(C)(C)Nc2ccc(OC(=O)CN3C(=O)CCC3=O)cc21,86.9% (active)
14,COc1cc(S(=O)(=O)n2cnc(C)c2)ccc1Br,-6%
15,S=C(NNc1ccnc2cc(Cl)ccc12)Nc1ccc(Cl)cc1Cl,43.7%
16,CCN1/C(=C/c2ccc3cccc(C)c3[n+]2CC)Sc2ccccc21,61.9% (active)
17,CC(C)(C)c1ccc(-c2noc(CCC(=O)Nc3cccnc3)n2)cc1,71.6% (active)
18,COc1ccc(-n2c(C)c([N+](=O)[O-])c3ccc(O)c(CN4CCCCC4)c32)cc1,28.8%
19,Cc1ccc(NS(=O)(=O)c2ccc3c(c2)C(=O)c2ccccc2C3=O)c(C)c1,2.1%
20,N#C/C(=C(/O)COc1ccc(Cl)cc1)c1nc2ccccc2s1,73.1% (active)
21,CCN(CC)C(=O)c1oc2ccc(S(=O)(=O)N3CC(C)CC(C)C3)cc2c1C (configuration not stated),31.2%
22,O=C(N/N=C1/C(=O)c2cccc3cccc1c23)c1ccc(Cl)cc1,81% (active)
23,COc1ccc(C(=O)NC(=C(Cl)Cl)S(=O)(=O)c2ccc(C)cc2)cc1,-46.2%
